# Source: ChEMBL document CHEMBL1961873, “Compounds: GSK PKIS; Assays: Nanosyn kinase panel” (2012)
# Several values for one entry are separate records, joined by “and”; a condition that tells them apart may be missing. Equal values may be shown once.
# Columns and labels:
# [1] = target: T1, Inhibitor of nuclear factor kappa-B kinase subunit epsilon (Homo sapiens) (UniProt Q14164); settings: at 1 µM;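 also: reported values are averaged percent inhibition figures against human IKKε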
# T1 sequence (whole entry): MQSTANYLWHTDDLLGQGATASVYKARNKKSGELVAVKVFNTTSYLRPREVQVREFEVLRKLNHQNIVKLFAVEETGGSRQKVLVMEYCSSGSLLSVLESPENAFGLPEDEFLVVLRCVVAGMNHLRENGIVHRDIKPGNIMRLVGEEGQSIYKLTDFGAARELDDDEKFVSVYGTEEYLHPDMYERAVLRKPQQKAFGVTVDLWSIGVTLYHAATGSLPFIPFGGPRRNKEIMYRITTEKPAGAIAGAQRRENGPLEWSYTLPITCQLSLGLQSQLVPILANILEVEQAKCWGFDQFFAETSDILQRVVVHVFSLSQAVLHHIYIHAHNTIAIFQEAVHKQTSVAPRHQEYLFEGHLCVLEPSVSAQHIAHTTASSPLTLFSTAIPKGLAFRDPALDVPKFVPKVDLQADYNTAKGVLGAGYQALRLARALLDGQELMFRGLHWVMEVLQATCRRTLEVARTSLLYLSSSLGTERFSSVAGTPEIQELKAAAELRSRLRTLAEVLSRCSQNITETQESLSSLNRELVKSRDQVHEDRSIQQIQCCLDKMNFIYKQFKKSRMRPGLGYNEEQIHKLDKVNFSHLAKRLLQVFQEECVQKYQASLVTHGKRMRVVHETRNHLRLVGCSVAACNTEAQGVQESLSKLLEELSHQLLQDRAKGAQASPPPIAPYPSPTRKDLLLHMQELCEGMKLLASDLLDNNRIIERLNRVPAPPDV
# [2] = target: T2, Serine/threonine-protein kinase Nek1 (Homo sapiens) (UniProt Q96PY6); settings: at 0.1 µM
# T2 sequence (whole entry): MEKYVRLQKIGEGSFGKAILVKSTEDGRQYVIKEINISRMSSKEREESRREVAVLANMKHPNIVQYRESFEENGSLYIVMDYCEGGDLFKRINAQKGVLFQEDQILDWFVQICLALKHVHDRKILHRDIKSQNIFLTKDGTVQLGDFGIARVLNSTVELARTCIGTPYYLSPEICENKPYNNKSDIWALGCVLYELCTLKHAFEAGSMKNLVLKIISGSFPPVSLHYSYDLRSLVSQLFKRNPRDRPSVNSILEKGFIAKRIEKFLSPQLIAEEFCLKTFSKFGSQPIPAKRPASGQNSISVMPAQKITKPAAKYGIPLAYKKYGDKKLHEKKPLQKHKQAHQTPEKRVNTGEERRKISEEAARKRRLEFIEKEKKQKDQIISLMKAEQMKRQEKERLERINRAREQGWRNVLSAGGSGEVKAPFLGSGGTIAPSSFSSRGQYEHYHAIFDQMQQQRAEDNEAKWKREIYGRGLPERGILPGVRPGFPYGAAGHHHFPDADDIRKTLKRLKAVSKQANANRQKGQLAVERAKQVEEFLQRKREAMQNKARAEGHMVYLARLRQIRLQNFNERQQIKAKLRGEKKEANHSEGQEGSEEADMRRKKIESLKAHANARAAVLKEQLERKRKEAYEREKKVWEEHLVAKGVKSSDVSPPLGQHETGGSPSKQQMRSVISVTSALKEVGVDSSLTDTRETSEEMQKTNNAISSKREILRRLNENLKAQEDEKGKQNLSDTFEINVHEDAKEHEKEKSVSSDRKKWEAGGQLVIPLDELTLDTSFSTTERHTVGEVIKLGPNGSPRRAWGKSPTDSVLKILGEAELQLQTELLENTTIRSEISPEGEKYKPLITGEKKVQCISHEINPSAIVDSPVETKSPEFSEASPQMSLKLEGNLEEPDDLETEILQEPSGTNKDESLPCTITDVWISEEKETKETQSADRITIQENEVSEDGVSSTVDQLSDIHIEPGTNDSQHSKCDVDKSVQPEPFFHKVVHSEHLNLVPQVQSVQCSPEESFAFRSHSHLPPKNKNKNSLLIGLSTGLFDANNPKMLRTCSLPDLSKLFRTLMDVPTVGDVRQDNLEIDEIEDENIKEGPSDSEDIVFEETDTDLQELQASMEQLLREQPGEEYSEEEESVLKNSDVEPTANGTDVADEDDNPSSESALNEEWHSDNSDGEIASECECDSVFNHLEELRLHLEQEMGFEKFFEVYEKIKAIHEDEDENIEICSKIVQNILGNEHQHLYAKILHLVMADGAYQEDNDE
# [3] = target: T2, Serine/threonine-protein kinase Nek1 (Homo sapiens); settings: at 1 µM
# [4] = target: T3, Serine/threonine-protein kinase Nek2 (Homo sapiens) (UniProt P51955); settings: at 0.1 µM
# T3 sequence (whole entry): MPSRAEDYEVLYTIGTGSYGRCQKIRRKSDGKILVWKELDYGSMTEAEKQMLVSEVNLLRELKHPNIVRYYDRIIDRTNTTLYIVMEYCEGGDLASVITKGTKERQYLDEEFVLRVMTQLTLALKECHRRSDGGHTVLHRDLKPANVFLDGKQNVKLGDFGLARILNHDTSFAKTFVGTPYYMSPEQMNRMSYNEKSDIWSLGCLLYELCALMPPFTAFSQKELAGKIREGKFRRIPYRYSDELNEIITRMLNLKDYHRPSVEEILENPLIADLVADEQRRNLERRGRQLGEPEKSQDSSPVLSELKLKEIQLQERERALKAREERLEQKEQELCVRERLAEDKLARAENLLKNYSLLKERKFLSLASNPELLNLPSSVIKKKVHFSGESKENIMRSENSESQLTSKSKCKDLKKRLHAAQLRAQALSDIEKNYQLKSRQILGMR
# [5] = target: T3, Serine/threonine-protein kinase Nek2 (Homo sapiens); settings: at 1 µM
# [6] = target: Serine/threonine-protein kinase Nek6 (Homo sapiens) (UniProt Q9HC98); settings: at 0.1 µM
# [7] = target: Serine/threonine-protein kinase Nek6 (Homo sapiens) (UniProt Q9HC98); settings: at 1 µM
# [8] = target: Serine/threonine-protein kinase Nek7 (Homo sapiens) (UniProt Q8TDX7); settings: at 0.1 µM
# [9] = target: Serine/threonine-protein kinase Nek7 (Homo sapiens) (UniProt Q8TDX7); settings: at 1 µM
# [10] = target: T4, Serine/threonine-protein kinase Nek9 (Homo sapiens) (UniProt Q8TD19); settings: at 0.1 µM;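 also: reported value is the mean percent inhibition of NEK9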
# T4 sequence (whole entry): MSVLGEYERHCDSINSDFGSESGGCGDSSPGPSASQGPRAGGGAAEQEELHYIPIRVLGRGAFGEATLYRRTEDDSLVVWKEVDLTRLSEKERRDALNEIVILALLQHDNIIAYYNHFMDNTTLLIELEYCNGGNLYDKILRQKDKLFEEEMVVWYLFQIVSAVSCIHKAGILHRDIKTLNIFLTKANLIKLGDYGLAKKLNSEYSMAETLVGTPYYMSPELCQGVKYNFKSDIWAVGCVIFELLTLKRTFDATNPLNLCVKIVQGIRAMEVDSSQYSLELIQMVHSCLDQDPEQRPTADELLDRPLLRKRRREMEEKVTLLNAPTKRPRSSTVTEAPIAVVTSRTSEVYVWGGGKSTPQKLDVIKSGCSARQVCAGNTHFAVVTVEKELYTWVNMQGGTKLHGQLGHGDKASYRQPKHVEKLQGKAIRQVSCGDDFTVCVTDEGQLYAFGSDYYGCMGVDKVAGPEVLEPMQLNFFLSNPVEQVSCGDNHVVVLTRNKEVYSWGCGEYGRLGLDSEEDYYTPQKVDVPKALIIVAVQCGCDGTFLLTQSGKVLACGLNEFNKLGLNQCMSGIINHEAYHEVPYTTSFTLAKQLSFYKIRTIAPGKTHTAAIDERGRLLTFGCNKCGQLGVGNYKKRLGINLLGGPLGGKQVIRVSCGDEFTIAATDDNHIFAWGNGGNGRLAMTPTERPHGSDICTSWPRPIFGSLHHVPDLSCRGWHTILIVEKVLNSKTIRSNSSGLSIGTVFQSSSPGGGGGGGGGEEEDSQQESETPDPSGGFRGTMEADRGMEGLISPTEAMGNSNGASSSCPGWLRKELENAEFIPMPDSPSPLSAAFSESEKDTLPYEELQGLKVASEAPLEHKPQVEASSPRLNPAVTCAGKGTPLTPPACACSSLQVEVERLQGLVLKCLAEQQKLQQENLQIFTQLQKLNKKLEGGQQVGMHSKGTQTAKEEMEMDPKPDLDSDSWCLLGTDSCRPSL
# Sequence of Serine/threonine-protein kinase Nek7 (Homo sapiens) (Q8TDX7 whole entry, looked up): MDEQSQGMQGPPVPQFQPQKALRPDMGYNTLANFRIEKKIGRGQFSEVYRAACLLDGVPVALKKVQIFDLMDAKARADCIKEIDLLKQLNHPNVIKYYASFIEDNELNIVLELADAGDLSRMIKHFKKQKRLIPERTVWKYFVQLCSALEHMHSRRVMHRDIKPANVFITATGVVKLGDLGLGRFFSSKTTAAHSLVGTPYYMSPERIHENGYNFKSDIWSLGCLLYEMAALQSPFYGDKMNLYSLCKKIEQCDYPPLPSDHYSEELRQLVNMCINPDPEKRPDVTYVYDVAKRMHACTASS
# Sequence of Serine/threonine-protein kinase Nek6 (Homo sapiens) (Q9HC98 whole entry): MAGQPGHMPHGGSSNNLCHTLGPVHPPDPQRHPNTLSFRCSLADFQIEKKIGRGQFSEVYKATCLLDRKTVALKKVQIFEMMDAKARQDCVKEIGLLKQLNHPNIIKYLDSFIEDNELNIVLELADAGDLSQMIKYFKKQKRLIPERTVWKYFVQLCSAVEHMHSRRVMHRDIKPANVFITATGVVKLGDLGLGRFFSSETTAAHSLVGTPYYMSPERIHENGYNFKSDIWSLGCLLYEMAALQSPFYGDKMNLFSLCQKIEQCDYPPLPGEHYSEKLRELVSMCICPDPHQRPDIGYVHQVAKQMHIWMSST
SMILES,inhibition [1],inhibition [2],inhibition [3],inhibition [4],inhibition [5],inhibition [6],inhibition [7],inhibition [8],inhibition [9],inhibition [10]
O=C(O[C@H]1CN[C@H](C#Cc2cc3ncnc(Nc4ccc5c(cnn5Cc5ccccc5)c4)c3s2)C1)N1CCOCC1,2.35%,1.14%,-0.05%,0.17%,0.04%,-0.55%,1.2%,-1.22%,1.45%,-1.71%
CS(=O)(=O)CCNCc1ccc(-c2ccc3ncnc(Nc4ccc(OCc5cccc(C(F)(F)F)c5)cc4)c3c2)o1,4.77%,3.08%,8.21%,7.25%,6.57%,0.78%,4.95%,2.96%,7.52%,4.02%
CN1CCN(Cc2ccc(-c3cc4ncnc(Nc5ccc(OCc6cccc(F)c6)c(Cl)c5)c4s3)o2)CC1,4.6% and 4.24%,1.24% and 3.95%,2.68% and 4.85%,3.46% and 4.63%,2.94% and 4.7%,-1.83% and 5.78%,0.03% and 5.91%,2.08% and 6.06%,5.67% and 4.39%,-2.04% and 6.24%
COc1cc2c(cc1Nc1nc(Nc3cccc(F)c3C(N)=O)c3cc[nH]c3n1)N(C(=O)CN1CCN(C(C)C)CC1)CC2,2.31%,2.53%,6.64%,2.3%,2.17%,1.18%,1.05%,3.3%,6.3%,0.4%
CC1=C(C(=O)Nc2ccc3[nH]nc(C)c3c2)C(c2ccc(C(F)(F)F)cc2)CC(=O)N1 (stereo not given),2.46%,1.56%,2.57%,3.16%,3.29%,1.24%,-1.35%,3.34%,2.74%,1.92%
COC(=O)Nc1nc2ccc(Oc3ccc(NC(=O)Nc4cc(C(F)(F)F)ccc4F)cc3)cc2s1,-1.19%,1.14%,1.38%,-0.09%,0.69%,-1.08%,-4.58%,1.35%,0.53%,-1.57%
COc1cc(N2CCN(C(C)C)CC2)ccc1Nc1nc(Nc2cccc3ncccc23)c2cc[nH]c2n1,0.88%,-0.11%,0.84%,-0.73%,-0.48%,-0.86%,-2.27%,1.54%,-0.41%,4.56%
NC(=O)c1ccc2c(-c3ccnc(NCCCO)n3)c(-c3ccc(F)cc3)nn2c1,3.59%,2.6%,3.93%,5.07%,6.59%,1.23%,-0.99%,6.38%,4.14%,5.71%
FC(F)(F)CNc1nccc(-c2cnn3ncccc23)n1,0.44%,2.31%,0.95%,3.06%,2.24%,0.83%,0.6%,-1.64%,1.79%,4.65%
CCCNc1cccc(-n2ncc3c(N/N=C/c4ccncc4)ncnc32)c1,13.4%,0.28%,7.87%,-1.07%,0.85%,4.08%,2.63%,-1.02%,-0.91%,1.01%
CS(=O)(=O)CCNCc1ccc(-c2ccc3ncnc(Nc4ccc(OCc5ccccc5)cc4)c3c2)o1,4.6%,2.22%,2.22%,4.68%,3.32%,2.28%,3.11%,2.47%,3.65%,5.77%
COc1c(C(N)=O)cc(-c2ccc(Cl)cc2)cc1-c1ccc(S(N)(=O)=O)cc1,5.47%,2.17%,4.16%,6.76%,5.43%,0.6%,1.71%,4.31%,10.4%,4.85%
Cc1nnc(-c2cccc(-c3ccc(C(=O)NCC4CC4)cc3)c2)o1,8.77%,3.27%,4%,6.76%,5.41%,2.74%,6.86%,4.29%,4.11%,4.46%
CC1(C)CC(n2cnc(-c3ccc(F)cc3)c2-c2ccnc(N)n2)CC(C)(C)N1,0.72%,0.9%,0.83%,1.02%,2.07%,1.95%,0.37%,3.74%,1.39%,5.35%
c1ccc(-c2n[nH]cc2-c2ccnc(-c3ccc(OCCn4ccnc4)cc3)c2)nc1,2.18%,0.35%,2.46%,0.51%,1.73%,0.49%,4.21%,2.27%,2.32%,2.13%
